Growth data for 16 compounds are collected here from PubChem BioAssay (NCI).

The assay relates to MDA-MB-468 breast. Briefly: NCI-60 one-dose screen, 48 h (100 = growth as untreated, 0 = no growth, -100 = all killed). The note with it: 10 µM unless noted.

“And” between values parts separate entries of the source, which are not always exact repeats. Identical values can stand only once. The panel holds about 83,000 compounds, 20% with a hit somewhere; the sample as a whole holds those more often.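 Treatment: one concentration, 48 hours, 96-well format. Scoring: percent growth, with anything below 10 considered active.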 A number with no mark means an inactive call. The source made the active and inactive calls.

In the case of `CC1(CF)NC(=O)NC1=O` (stereo unspecified), the growth was 113%. As for `O=C1NC(=O)C(=Cc2cn(C(=O)c3ccccc3)c3ccccc23)C(=O)N1`, the growth was 101%. In the case of `O=[As](O)(O)c1ccccc1[As](=O)(O)O`, the growth was 99.7%. The result for `O=C(CCl)Nc1ccc(Cl)cc1` reads 18.6%; that for `O=Cc1cn(Cc2ccc(Cl)cc2)c2ccccc12`, -45% (active); that for `O=C1C2CCC1C(N1CCCC1)CC2` (stereo unspecified), 105%. For the compound `O=P(Oc1ccc(Cl)cc1)(N1CC1)N1CC1`, the growth is 54.1%. For the compound `O=[N+]([O-])c1ccc(Br)c([N+](=O)[O-])c1`, the growth was 34%. The figure for `c1cnc2c(c1)ccc1ncccc12` is 109%. As for `CC[PH+](CC)CC.O=COC1OC([S-])C(OC=O)C(OC=O)C1OC=O.[Au+]` (stereo unspecified), the growth was -78.8% (active). For the compound `O=C(O)CNC(=O)c1ccccc1`, the growth is 122%. On to `CC[C@H](C)[C@H](NC(=O)[C@H]1CCCCN1C)C(=O)N(C)[C@H](C[C@@H](OC(C)=O)c1nc(C(=O)N[C@@H](Cc2ccccc2)C[C@H](C)C(=O)OC)cs1)C(C)C`, for which the growth is -7.99% (active). The figure for `CCC(CC)(c1ccccc1)C(OC(N)=O)c1ccccc1` (stereo unspecified) is 75.8%; for `O=C(c1cccc(O)c1O)c1cn(Cc2ccc(F)cc2)c2cccc(O)c12` it is 27%.

For the compound `C=C1C(=O)OC2CC3(C)OC3C3OC3C3=CC(OC3=O)C12` (stereo unspecified), the growth is 32.8% and 65.2%.

In the case of `CC(=O)C1CCC2C3CC=C4CC(OC(=O)Cc5ccc(N(CCCl)CCCl)cc5)CCC4(C)C3CCC12C` (stereo unspecified), the growth is 94.7%.
